# Key:
# Test in all cases: DAPPL (digital affinity profiling via proximity ligation, sequencing); 10 mM Tris-HCl pH 7.5, 50 mM NaCl, 1 mM DTT, 4% glycerol, room temperature, 30 min; GST-TFs on glutathione beads, 16-mer random dsDNA library, 0.1% formaldehyde crosslink after washing; high values mean tight binding
# Details in all cases: protein: recombinant; tags: N-terminal GST; dsDNA, one strand shown
# ERF = biological target: T1, ERF (Homo sapiens, UniProt P50548 1-548)
# T1 sequence: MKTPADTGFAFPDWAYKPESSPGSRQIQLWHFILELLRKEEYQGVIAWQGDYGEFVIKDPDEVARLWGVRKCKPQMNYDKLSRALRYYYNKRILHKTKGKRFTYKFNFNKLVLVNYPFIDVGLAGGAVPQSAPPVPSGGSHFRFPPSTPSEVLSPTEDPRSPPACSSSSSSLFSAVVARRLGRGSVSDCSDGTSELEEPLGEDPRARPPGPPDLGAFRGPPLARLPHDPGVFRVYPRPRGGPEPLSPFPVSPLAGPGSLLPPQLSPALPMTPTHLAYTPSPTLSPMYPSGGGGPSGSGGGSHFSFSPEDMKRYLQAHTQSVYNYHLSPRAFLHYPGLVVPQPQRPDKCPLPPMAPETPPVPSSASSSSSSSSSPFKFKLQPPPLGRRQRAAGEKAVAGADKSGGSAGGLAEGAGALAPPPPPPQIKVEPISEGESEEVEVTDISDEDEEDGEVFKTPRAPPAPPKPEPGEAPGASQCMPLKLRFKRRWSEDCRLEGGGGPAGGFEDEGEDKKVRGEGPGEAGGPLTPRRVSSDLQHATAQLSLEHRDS
# Procedure, shortened: (§1)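 Beads coated with glutathione captured GST-fused human transcription factors that had been expressed in yeast, and the factors were then given DNA barcodes and pooled with a tag-only sample. The pools were incubated with 200 nmole of a random double-stranded 16-mer DNA library in Tris/NaCl/DTT/glycerol buffer for 30 min at room temperature, washed, crosslinked with 0.1% formaldehyde and proximity-ligated with BsaI/T4 ligase at 37 °C for 1 h. PCR amplification and Illumina NextSeq500 sequencing came last. Binding signal is each hexamer's read frequency for a factor divided by its frequency for the tag-only sample.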
# ETV3L = biological target: T2, ETV3L (Homo sapiens, UniProt Q6ZN32 1-361)
# T2 sequence: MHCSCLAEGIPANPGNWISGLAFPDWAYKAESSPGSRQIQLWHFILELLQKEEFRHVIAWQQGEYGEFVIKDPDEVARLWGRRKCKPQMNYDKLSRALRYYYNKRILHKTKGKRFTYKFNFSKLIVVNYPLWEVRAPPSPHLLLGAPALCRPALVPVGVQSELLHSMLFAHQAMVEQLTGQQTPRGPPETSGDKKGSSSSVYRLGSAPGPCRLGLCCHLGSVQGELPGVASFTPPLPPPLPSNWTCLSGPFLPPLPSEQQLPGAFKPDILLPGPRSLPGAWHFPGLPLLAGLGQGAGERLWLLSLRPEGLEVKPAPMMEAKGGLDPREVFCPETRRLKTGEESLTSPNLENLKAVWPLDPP
# Procedure, shortened: as §1
# ETS2 = biological target: T3, ETS2 (Homo sapiens, UniProt P15036 1-469)
# T3 sequence: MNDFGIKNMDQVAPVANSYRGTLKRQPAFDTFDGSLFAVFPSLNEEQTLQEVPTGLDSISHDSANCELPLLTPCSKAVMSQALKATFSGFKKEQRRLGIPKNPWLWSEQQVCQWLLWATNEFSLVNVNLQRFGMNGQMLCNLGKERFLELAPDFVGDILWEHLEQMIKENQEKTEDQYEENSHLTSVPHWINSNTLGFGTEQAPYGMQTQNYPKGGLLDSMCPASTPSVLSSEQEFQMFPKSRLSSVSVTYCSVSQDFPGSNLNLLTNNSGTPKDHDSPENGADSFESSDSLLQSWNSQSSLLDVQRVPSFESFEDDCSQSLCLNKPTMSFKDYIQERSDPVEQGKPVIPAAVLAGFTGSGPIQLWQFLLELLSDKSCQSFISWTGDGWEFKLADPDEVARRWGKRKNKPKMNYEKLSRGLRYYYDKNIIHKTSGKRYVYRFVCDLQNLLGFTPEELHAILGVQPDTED
# Procedure, shortened: as §1
# SPDEF = biological target: T4, SPDEF (Homo sapiens, UniProt O95238 1-335)
# T4 sequence: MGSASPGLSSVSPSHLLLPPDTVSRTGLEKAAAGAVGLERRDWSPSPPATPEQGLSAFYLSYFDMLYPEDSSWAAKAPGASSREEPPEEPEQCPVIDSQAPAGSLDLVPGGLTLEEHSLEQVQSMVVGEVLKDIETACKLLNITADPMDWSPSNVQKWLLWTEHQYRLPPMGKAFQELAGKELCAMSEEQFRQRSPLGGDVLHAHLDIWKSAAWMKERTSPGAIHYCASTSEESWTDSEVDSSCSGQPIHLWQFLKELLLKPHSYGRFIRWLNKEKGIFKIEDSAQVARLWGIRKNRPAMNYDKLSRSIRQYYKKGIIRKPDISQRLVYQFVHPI
# Procedure, shortened: as §1
# ETV7 = biological target: T5, ETV7 (Homo sapiens, UniProt Q9Y603 1-341)
# T5 sequence: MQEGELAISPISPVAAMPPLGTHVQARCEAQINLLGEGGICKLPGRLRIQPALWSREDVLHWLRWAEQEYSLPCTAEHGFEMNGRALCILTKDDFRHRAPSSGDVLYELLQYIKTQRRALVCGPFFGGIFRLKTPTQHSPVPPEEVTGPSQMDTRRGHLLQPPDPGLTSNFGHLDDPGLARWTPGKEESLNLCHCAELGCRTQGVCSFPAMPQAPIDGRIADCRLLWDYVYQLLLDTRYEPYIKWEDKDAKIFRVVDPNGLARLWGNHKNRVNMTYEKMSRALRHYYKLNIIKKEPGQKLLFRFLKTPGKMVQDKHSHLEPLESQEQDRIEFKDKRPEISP
# Procedure, shortened: as §1
# ELF5 = biological target: T6, ELF5 (Homo sapiens, UniProt Q9UKW6-2 1-255)
# T6 sequence: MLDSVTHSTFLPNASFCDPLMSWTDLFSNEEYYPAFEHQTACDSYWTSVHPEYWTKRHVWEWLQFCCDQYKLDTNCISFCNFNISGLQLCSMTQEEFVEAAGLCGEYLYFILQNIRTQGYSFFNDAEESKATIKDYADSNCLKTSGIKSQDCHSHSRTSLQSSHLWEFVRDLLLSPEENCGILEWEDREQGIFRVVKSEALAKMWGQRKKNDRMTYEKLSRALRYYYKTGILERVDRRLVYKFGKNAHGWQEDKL
# Procedure, shortened: as §1
# ETV3 = biological target: T7, ETV3 (Homo sapiens, UniProt P41162-2 1-143)
# T7 sequence: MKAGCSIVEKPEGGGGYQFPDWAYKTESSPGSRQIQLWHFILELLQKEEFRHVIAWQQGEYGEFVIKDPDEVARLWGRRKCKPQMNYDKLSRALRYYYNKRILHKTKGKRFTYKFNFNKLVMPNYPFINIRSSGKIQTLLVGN
# Procedure, shortened: as §1
# ETV6 = ETV6 (Homo sapiens, UniProt P41212 1-452)
# ETV6, sequence (P41212 whole entry): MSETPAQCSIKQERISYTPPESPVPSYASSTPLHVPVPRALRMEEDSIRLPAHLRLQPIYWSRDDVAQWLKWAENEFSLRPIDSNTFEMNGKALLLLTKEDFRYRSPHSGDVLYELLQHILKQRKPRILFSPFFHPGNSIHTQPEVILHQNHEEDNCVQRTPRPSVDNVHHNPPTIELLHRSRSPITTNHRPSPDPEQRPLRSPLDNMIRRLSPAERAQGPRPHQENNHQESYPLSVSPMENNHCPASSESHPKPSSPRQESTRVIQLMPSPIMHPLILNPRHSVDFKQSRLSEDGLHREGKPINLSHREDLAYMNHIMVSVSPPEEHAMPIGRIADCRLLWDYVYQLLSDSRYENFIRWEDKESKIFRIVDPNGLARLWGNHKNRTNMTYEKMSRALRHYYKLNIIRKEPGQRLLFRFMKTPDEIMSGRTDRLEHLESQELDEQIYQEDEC
# Procedure, shortened: as §1
Sequence,binding signal (ERF),binding signal (ETV3L),binding signal (ETS2),binding signal (SPDEF),binding signal (ETV7),binding signal (ELF5),binding signal (ETV3),binding signal (ETV6)
GCTATT,"1.37 fold enrichment (6-mer frequency, TF over GST control)","1.34 fold enrichment (6-mer frequency, TF over GST control)","1.25 fold enrichment (6-mer frequency, TF over GST control)","1.2 fold enrichment (6-mer frequency, TF over GST control)","1.34 fold enrichment (6-mer frequency, TF over GST control)","1.33 fold enrichment (6-mer frequency, TF over GST control)","1.25 fold enrichment (6-mer frequency, TF over GST control)","1.35 fold enrichment (6-mer frequency, TF over GST control)"
AAGAAA,"1.24 fold enrichment (6-mer frequency, TF over GST control)","1.26 fold enrichment (6-mer frequency, TF over GST control)","1.24 fold enrichment (6-mer frequency, TF over GST control)","1.09 fold enrichment (6-mer frequency, TF over GST control)","1.26 fold enrichment (6-mer frequency, TF over GST control)","1.2 fold enrichment (6-mer frequency, TF over GST control)","1.16 fold enrichment (6-mer frequency, TF over GST control)","1.22 fold enrichment (6-mer frequency, TF over GST control)"
CTTCCG,"6.13 fold enrichment (6-mer frequency, TF over GST control)","7.08 fold enrichment (6-mer frequency, TF over GST control)","8.04 fold enrichment (6-mer frequency, TF over GST control)","7.63 fold enrichment (6-mer frequency, TF over GST control)","7.48 fold enrichment (6-mer frequency, TF over GST control)","11.4 fold enrichment (6-mer frequency, TF over GST control)","8.47 fold enrichment (6-mer frequency, TF over GST control)","9.62 fold enrichment (6-mer frequency, TF over GST control)"
TTGATA,"1.24 fold enrichment (6-mer frequency, TF over GST control)","1.27 fold enrichment (6-mer frequency, TF over GST control)","1.15 fold enrichment (6-mer frequency, TF over GST control)","1.13 fold enrichment (6-mer frequency, TF over GST control)","1.23 fold enrichment (6-mer frequency, TF over GST control)","1.21 fold enrichment (6-mer frequency, TF over GST control)","1.25 fold enrichment (6-mer frequency, TF over GST control)","1.14 fold enrichment (6-mer frequency, TF over GST control)"
AATCAA,"1.17 fold enrichment (6-mer frequency, TF over GST control)","1.24 fold enrichment (6-mer frequency, TF over GST control)","1.18 fold enrichment (6-mer frequency, TF over GST control)","1.11 fold enrichment (6-mer frequency, TF over GST control)","1.16 fold enrichment (6-mer frequency, TF over GST control)","1.16 fold enrichment (6-mer frequency, TF over GST control)","1.2 fold enrichment (6-mer frequency, TF over GST control)","1.2 fold enrichment (6-mer frequency, TF over GST control)"
CCTTTT,"1.65 fold enrichment (6-mer frequency, TF over GST control)","1.69 fold enrichment (6-mer frequency, TF over GST control)","1.46 fold enrichment (6-mer frequency, TF over GST control)","1.55 fold enrichment (6-mer frequency, TF over GST control)","1.53 fold enrichment (6-mer frequency, TF over GST control)","1.61 fold enrichment (6-mer frequency, TF over GST control)","1.55 fold enrichment (6-mer frequency, TF over GST control)","1.67 fold enrichment (6-mer frequency, TF over GST control)"
TTGTTC,"1.63 fold enrichment (6-mer frequency, TF over GST control)","1.44 fold enrichment (6-mer frequency, TF over GST control)","1.33 fold enrichment (6-mer frequency, TF over GST control)","1.48 fold enrichment (6-mer frequency, TF over GST control)","1.44 fold enrichment (6-mer frequency, TF over GST control)","1.55 fold enrichment (6-mer frequency, TF over GST control)","1.52 fold enrichment (6-mer frequency, TF over GST control)","1.46 fold enrichment (6-mer frequency, TF over GST control)"
ACGTAT,"1.15 fold enrichment (6-mer frequency, TF over GST control)","1.28 fold enrichment (6-mer frequency, TF over GST control)","1.27 fold enrichment (6-mer frequency, TF over GST control)","1.36 fold enrichment (6-mer frequency, TF over GST control)","1.25 fold enrichment (6-mer frequency, TF over GST control)","1.16 fold enrichment (6-mer frequency, TF over GST control)","1.26 fold enrichment (6-mer frequency, TF over GST control)","1.22 fold enrichment (6-mer frequency, TF over GST control)"
